TRHR agonist – agonists of human TRH receptor. P34981. TRHR cells, calcium flux fluo-8, FDSS agonist mode. actives 0.18% (n = 360,000). activation, % at 2 µM; further: 0% is about no effect
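In this calcium-flux screen, cells bearing human TRHR are dye-loaded with fluo-8, baselined for 10 cycles, then exposed to library compounds; positive kinetic calcium responses during the agonist phase mark hits, with TRH as control.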
D1 PAM – human D1 dopamine receptor positive modulation; P21728; HEK293 TREx D1 cells, calcium flux, dopamine EC20 potentiation; potentiation, % at 10 µM; actives 0.036% (n = 360,000); AID 504651; in the data active means potentiation above about 30%; further: 0% is about no effect
Target sequence (P21728 whole entry, looked up): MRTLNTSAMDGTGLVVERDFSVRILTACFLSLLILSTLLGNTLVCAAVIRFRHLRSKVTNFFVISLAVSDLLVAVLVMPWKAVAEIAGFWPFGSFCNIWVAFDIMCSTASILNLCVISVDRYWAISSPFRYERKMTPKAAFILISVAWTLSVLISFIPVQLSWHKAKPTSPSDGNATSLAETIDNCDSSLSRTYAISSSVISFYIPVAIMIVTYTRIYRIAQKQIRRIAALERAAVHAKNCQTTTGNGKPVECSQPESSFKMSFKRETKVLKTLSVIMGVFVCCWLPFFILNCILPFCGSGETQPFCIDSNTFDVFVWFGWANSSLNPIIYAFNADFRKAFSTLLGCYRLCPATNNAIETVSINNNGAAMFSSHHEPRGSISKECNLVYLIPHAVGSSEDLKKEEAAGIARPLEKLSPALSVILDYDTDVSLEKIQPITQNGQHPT
D1 ag – agonists of human D1 dopamine receptor; P21728; HEK293 T-REx D1 cells, calcium flux, agonist mode; activation, % at 2 µM; actives 1% (n = 360,000); further: 0% is about no effect
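Inducible HEK293 T-REx D1 cells, force-coupled to calcium signalling, were plated at 4000 cells/well with tetracycline and held overnight at 30 C. After no-wash calcium dye loading, compound-evoked calcium rise over 180 s flagged agonists.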
TRHR enhancer – allosteric enhancers of human TRH receptor | P34981 | actives 0.66% (n = 360,000) | TRHR cells, fluo-8 calcium fluorescence, EC20 TRH enhancement | enhancement, % at 2 µM; in the data active means enhancement above about 30%; further: 0% is about no effect
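Enhancer read-out: after compound pinning and an initial kinetic agonist-mode read, an EC20 of TRH (10 nM final) was injected and fluo-8 calcium signal (Ex 480/Em 530) followed at 1 s/cycle for 100 cycles in TRHR-expressing cells.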
D1 antagonist – antagonists of human D1 dopamine receptor | activity change, negative = inhibition, % at 10 µM | actives 3.2% (n = 360,000) | P21728 | HEK293 TREx D1 cells, calcium flux, dopamine EC80; active compounds read low; in the data active means activity change below about -30%; further: on the % scale 0 is the no-effect control and ±100 the full control effect
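Tetracycline-induced HEK293 Trex D1 cells, force-coupled to calcium, dye-loaded; compounds added and read 180 s, then EC80 dopamine added and calcium flux tracked kinetically another 180 s.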
An asterisk follows results filed as active; . = no result given; ! = not active in a repeat. An excerpt weighted towards active compounds, which were near 4.6% of everything screened. Unless noted, no stated cut-off is given here; in the data, active means activation above about 30%; inactive means the rest.

SMILES | TRHR agonist | D1 PAM | D1 ag | TRHR enhancer | D1 antagonist
c1ccc(COc2ccc(CNCc3cccs3)cc2)cc1 | 0 | 42* | 129* | 6 | -7
COc1ccc(OC)c(S(=O)(=O)NC2CCN(Cc3ccccc3)CC2)c1 | 0 | 8 | 3 | -3 | -2
CCOC(=O)c1ccc(NC(=O)CC2S/C(=N/N=C/c3c[nH]c4ccccc34)NC2=O)cc1 (stereo not given) | 0 | 2 | 1 | 5 | -36*
CSc1cccc(NC(=O)C2CCCN(C(=O)c3cnn(-c4ccc(F)cc4)c3-n3cccc3)C2)c1 (stereo not given) | 0 | -2 | 2 | 20 | -7
Cc1oc(C(=O)Nc2ccc(O)cc2)cc1COc1ccccc1 | -1 | -5 | 5 | 4 | -32*
Cc1ccc(/C(N)=N/OC(=O)Cc2cccs2)cc1 | 0 | 7 | 0 | 6 | 10
O=C(Nc1cccc([N+](=O)[O-])c1)Nc1cccc([N+](=O)[O-])c1 | 0 | -9 | 37* | -14 | -45*
CCC(Oc1ccc(F)cc1)C(=O)Nc1nc(-c2ccc(F)cc2)ns1 (stereo not given) | 4 | -1 | 26 | -7 | -15
CCN(CC)S(=O)(=O)c1ccc(N2CCN(C)CC2)c(NC(=O)COc2ccc(F)cc2Cl)c1 | 0 | -2 | 0 | 0 | 14
CN(C)c1nc(OCCOC(=O)c2ccccc2)nc(N(C)C)n1 | 2 | -1 | 31* | -1 | 0
Cc1nc2ccccc2n1CCc1nc2c3ccccc3nc(SCC(=O)Nc3ccc(C(C)C)cc3)n2n1 | 0 | -4 | 3 | 5 | -20
O=C(/C=C/c1ccc2c(c1)OCO2)N1CCCCC1 | 0 | -2 | 2 | -7 | -30*
Cc1ccc(N2CC(NC(=O)Cc3cccs3)CC2=O)cc1C (stereo not given) | 0 | -2 | -4 | -1 | .
CC(=O)N(C)c1ccc(NCc2cc(=O)oc3cc(C)c(O)cc23)cc1 | 1 | -1 | 3 | -1 | -1
CCOC(=O)c1cc(-c2ccc(F)cc2)n(CCC(=O)Nc2nc3cc(C)c(C)cc3s2)c1C | 0 | 0 | 1 | 4 | 5
COc1ccc(C(=O)Nc2nc3n(n2)C(c2ccccc2)C=C(c2ccccc2)N3)cc1 (stereo not given) | 14 | -4 | 32* | -4 | -13
COc1ccc(-c2cn3nc(N4CCC(C(=O)Nc5ccc(C)cc5)CC4)sc3n2)cc1 | 1 | 3 | -1 | 8 | 10
CCOC(=O)/C(=C/C=C1\Sc2ccccc2N1CC)C(C)=O | 80* | 0 | 219* | 22 | 2
Cc1ccc(CNC(=O)C2CCN(c3ncnc4c3nc3n4CCCCC3)CC2)cc1 | 0 | -2 | -1 | 6 | -12
O=C(CCn1cnc2ccccc21)N=Nc1c(O)[nH]c2ccccc12 | -1 | -9 | 2 | -4 | -77*
CCCCOP(=O)(OCCCC)C(O)c1ccc(N(C)C)cc1 (stereo not given) | 0 | -11 | 4 | 0 | -37*
Cc1cc(N2CCN(C)CC2)nc2ccc(NC(=O)Nc3ccc(Cl)cc3)cc12 | 1 | -5 | 18 | 3 | -15
CCOC(=O)N1CCN(C(=O)CNS(=O)(=O)c2c(C)cc(C)cc2C)CC1 | 0 | 6 | 5 | 33* | 13
COc1ccc(-c2cc(C(C)=O)c(C)n2CCC(=O)Nc2ccc(C)c(Cl)c2)cc1 | 0 | -1 | 3 | -4 | 2
COc1cccc(N2CCN(c3ccc(N4C(=O)CCC4=O)cc3[N+](=O)[O-])CC2)c1 | 0 | -4 | 17 | -6 | -25
SMILES | TRHR agonist | D1 PAM | D1 ag | TRHR enhancer | D1 antagonist
NC1=NC2(CCCCC2)N=C(Nc2ccc(F)cc2F)N1 | 0 | -10 | -1 | 21 | 2
CCC(=O)N1c2ccc(S(=O)(=O)CCC(=O)NCc3cccc(OC)c3)cc2CC1C (stereo not given) | -1 | 3 | -1 | 6 | -15
O=C1Nc2ccc(Br)cc2C12NNc1ccccc1O2 (stereo not given) | 7 | -5 | 33* | -2 | -14
Cc1cc(C)c(NC(=O)Cn2nnc(C(=O)Nc3ccc(F)cc3F)c2N)c(C)c1 | 3 | 0 | 3 | 7 | -68*!
COc1cc(C(=O)Nc2ccccc2-c2nc(-c3ccccc3)no2)cc(OC)c1OC | 50* | -5 | 1 | 6 | -12
CCN(CC)CCSc1nnc2c3cc(F)ccc3n(CC)c2n1 | -2 | -3 | 0 | 1 | -18
Cc1[nH]cc(Br)c(=O)c1Oc1ncc(C(F)(F)F)cc1Cl | 0 | -8 | 2 | -7 | -35*
COc1cc(F)cc(F)c1[S+](=O)([O-])N1CCN([S+](=O)([O-])c2ccc3c(c2)OCCO3)CC1 | 2 | -6 | 11 | 1 | -16
Cc1ccc(Cl)c(OCCCN(C)Cc2ccccc2)c1 | 1 | -3 | 7 | 5 | -55*
O=C(NN1C(=O)C2C3C=CC(O3)C2C1=O)c1cccc(O)c1 (stereo not given) | 0 | -11 | 2 | -3 | -80*
O=C(Nc1ccc2c(c1)OCCO2)N1CCN(c2ccccc2)CC1 | 0 | -9 | 6 | 2 | -46*
CCn1c2ccccc2c2nnc(N3CCN(c4ccc(OC)cc4)CC3)nc21 | 0 | 0 | -1 | -5 | 2
O=C(CN1C(=O)C2(SCC(=O)N2c2cccc(Cl)c2)c2ccccc21)NCCc1ccccc1 (stereo not given) | -1 | 5 | 10 | 6 | -13
O=C(COC(=O)c1ccc([N+](=O)[O-])o1)Nc1cccc(S(=O)(=O)N2CCCCC2)c1 | 2 | -8 | 9 | 2 | -31*
Cc1ccc(OCC(=O)NNC(=S)NC(=O)C2CCCCC2)c(C)c1 | 4 | -2 | 47* | -3 | -7
Cc1cccc(Nc2ncnc3onc(-c4ccc(F)cc4)c23)c1C | -2 | -2 | 2 | -7 | 4
CC(=O)Nc1ccc(SC[C@H](Cc2ccccc2)N2CCN(CCc3ccccc3)CCC2=O)cc1 | 0 | -5 | 7 | -2 | -33*
CCC(C)C(NC(=O)OCc1ccccc1)C(=O)NC(Cc1ccc(O)cc1)C(=O)OC (stereo not given) | 6 | -3 | 62* | 3 | 3
O=C(CN1C(=O)C2C3C=CC(C3)C2C1=O)OCC(=O)c1ccc(Br)cc1 (stereo not given) | 0 | -2 | 14 | -9 | -43*
CCc1ccc(-c2csc(-c3cc4cc(Br)ccc4oc3=O)n2)cc1 | 1 | -4 | 7 | 1 | -4
Cc1ccc(C)c(N2CCN(C(=O)CCNS(=O)(=O)c3ccc4c(c3)oc(=O)n4C)CC2)c1 | 0 | -12 | 11 | 2 | -35*
O=C(CN1CCCN(Cc2ccccc2Cl)S1(=O)=O)NCc1ccccc1 | -1 | 4 | 0 | 4 | -1
